We go through 7 compounds from PubChem BioAssay (Tox21).

Each structure is given as a SMILES string. “And” between values parts separate entries of the source, which are not always exact repeats. Equal values may be shown once. Records with an inconclusive call do not appear. Some compounds were tested as several samples or in several runs, with calls that do not always agree. The source made the active and inactive calls. Unless noted, calls come from the whole dose curve; as a rule, active = well fitted curve in the direction sought with a large enough effect in the repeat runs; inconclusive = weak or mixed curves; inactive = no such curve, though single readings can be large; an effect the other way counts as inactive or inconclusive.

The nature of test [1]: qHTS assay to identify small molecule agonists of the hypoxia (HIF-1) signaling pathway - cell viability counter screen (AID 1224844; calls by dose curve; note: nearly all actives have a fitted effect of over 50% in size; note: potency is the fitted concentration of half-maximal effect). Put shortly:
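HRE-bla ME-180 cells in medium with 0.5% dialyzed FBS were preincubated 5 hrs at 37C, exposed to compounds for 17 hrs, then viability was read as CellTiter-Glo luminescence after 30 min at room temperature, in the reporter wells.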
Background: In qHTS, concentration-response curves come from the screen itself.

A short description of test [2]: qHTS assay to identify small molecule agonists of the hypoxia (HIF-1) signaling pathway (AID 1224846; active = well fitted activation curve with a large enough effect in the signal ratio in the repeat runs, not every such curve was filed as active; the % refers to the signal ratio). The essentials:
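HRE-bla ME-180 cells (beta-lactamase reporter under hypoxia response element) were plated at 2,000 cells/well in medium with 0.5% dialyzed FBS, rested 5 hrs, then given compounds in DMSO for 17 hrs at 37C, 5% CO2. Reporter induction was read with CCF4-AM FRET substrate.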

The nature of test [3]: qHTS assay to identify small molecule agonists of H2AX - cell viability counter screen (AID 1224847; calls by dose curve;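 note: wild-type CHO-K1 cells; top concentration of the series differs between compounds; nearly all actives have a fitted effect of over 30% in size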). Put shortly: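 After overnight plating of 1000 CHO-K1 cells per well, a 15-concentration compound series was applied for 3 hr at 37C. Luminescence from CellTiter-Glo, read following 30 min at room temperature, reflected cell viability.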
Test [4] in a line: qHTS RealTime-Glo MT Cell Viability Assay in HepG2 cells - 24 hour (AID 1224867). Note: nearly all actives have a fitted effect of over 50% in size. The essentials:
(§1)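 Cells + NanoLuc/prosubstrate dispensed (600 cells/well) → 5 h at 37 C/5% CO2 → compounds in DMSO transferred → 40 h incubation at 37 C, luminescence read at 0, 8, 16, 24, 32, 40 h.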

Test [5] in a line: qHTS RealTime-Glo MT Cell Viability Assay in HEK293 cells - 32 hour (AID 1224868). Note: nearly all actives have a fitted effect of over 50% in size. Note: potency is the fitted concentration of half-maximal effect. The essentials: (§2)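 Tox21 10K qHTS, HEK293, 600 cells/well, RealTime-Glo reagent co-dispensed with cells; 5 h preincubation, compound by pintool, 37 C, luminescence at 0–40 h.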
A short description of test [6]: A CellTox Green Cytotoxicity Assay to monitor cytotoxicity in HEK293 cells - 0 hour (AID 1224869). Note: nearly all actives have a fitted effect of over 50% in size. Put shortly:
(§3)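 HEK293 cells premixed with CellTox Green dye were seeded at 600 cells/well and left 5 h at 37 C/5% CO2 before pin transfer of 23 nL compound in DMSO. Fluorescence from dye bound to dead-cell DNA was read during 40 h treatment.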

Test [7] can be described thus: qHTS RealTime-Glo MT Cell Viability Assay in HepG2 cells - 40 hour (AID 1224870). Note: nearly all actives have a fitted effect of over 50% in size. Put shortly:
(§4)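 HepG2 cells (600/well) mixed with RealTime-Glo MT reagent, settled 5 h at 37 C/5% CO2 before compound addition. Nonlytic NanoLuc luminescence from viable-cell prosubstrate reduction read repeatedly during 40 h treatment at 37 C.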

The nature of test [8]: A CellTox Green Cytotoxicity Assay to monitor cytotoxicity in HEK293 cells - 40 hour (AID 1224871). Note: nearly all actives have a fitted effect of over 45% in size. The essentials: as §3
A short description of test [9]: qHTS RealTime-Glo MT Cell Viability Assay in HEK293 cells - 16 hour (AID 1224872). The essentials:
as §2

The nature of test [10]: qHTS RealTime-Glo MT Cell Viability Assay in HepG2 cells - 8 hour (AID 1224873). Note: nearly all actives have a fitted effect of over 55% in size. Note: potency is the fitted concentration of half-maximal effect. Put shortly: as §4
The nature of test [11]: qHTS RealTime-Glo MT Cell Viability Assay in HEK293 cells - 40 hour (AID 1224874). Note: nearly all actives have a fitted effect of over 50% in size. Particulars: RealTime-Glo luminescence; max response: stronger effect = lower value. Put shortly: (§5)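 HEK293 cells mixed with RealTime-Glo reagents (NanoLuc plus cell-permeant prosubstrate) at 600 cells/well, preincubated 5 h at 37 C/5% CO2, then given 23 nL compound in DMSO. Nonlytic luminescence from viable cells was read at 0, 8, 16, 24, 32 and 40 h.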

The nature of test [12]: A CellTox Green Cytotoxicity Assay to monitor cytotoxicity in HEK293 cells - 24 hour (AID 1224875). Note: nearly all actives have a fitted effect of over 45% in size. The essentials:
as §3

Test [13] is described as follows: A CellTox Green Cytotoxicity Assay to monitor cytotoxicity in HepG2 cells - 16 hour (AID 1224876). Note: nearly all actives have a fitted effect of over 45% in size. Put shortly: (§6)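 HepG2 cells were seeded together with the CellTox Green dye at 600 cells/well, left 5 h at 37 C/5% CO2, then given compounds in DMSO. Fluorescence from dye bound to dead-cell DNA was read repeatedly over 40 h of treatment at 37 C.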
Test [14] can be described thus: qHTS RealTime-Glo MT Cell Viability Assay in HepG2 cells - 32 hour (AID 1224877). Note: nearly all actives have a fitted effect of over 55% in size. Put shortly:
as §1

Test [15] is described as follows: A CellTox Green Cytotoxicity Assay to monitor cytotoxicity in HepG2 cells - 24 hour (AID 1224878). Note: nearly all actives have a fitted effect of over 45% in size. Put shortly:
as §6

A short description of test [16]: A CellTox Green Cytotoxicity Assay to monitor cytotoxicity in HepG2 cells - 40 hour (AID 1224879). Note: nearly all actives have a fitted effect of over 40% in size. The essentials: as §6
A short description of test [17]: qHTS RealTime-Glo MT Cell Viability Assay in HEK293 cells - 0 hour (AID 1224880). Put shortly:
as §5

The nature of test [18]: qHTS assay to identify small molecule agonists of the estrogen related receptor (ERR) signaling pathway from Tox21 library (AID 1224849; calls by dose curve; note: nearly all actives have a fitted effect of over 15% in size). To be noted: ERR reporter cell line, ONE-Glo luciferase, 18 h; at 92.4 µM (top of the series). The essentials:
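ERR reporter cell line (NTP) seeded, rested 6 h at 37 C/5% CO2, then pinned with Tox21 compounds in DMSO. After 18 h at 37 C, ONE-Glo luciferase luminescence was read following 30 min at room temperature.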
% is set by controls: 0 for no effect and ±100 for the full control effect.

On to `C#CC(O)(C=CCl)CC` (stereo not drawn), for which the Potency entry in test [1], in test [3], in [4], in [5], in test [6] and in test [7] was “inactive” throughout. The Potency result in [8], in test [9], in test [10], in test [12], in [13] and in test [14] was “inactive” in each case. The Potency result in [15] and in test [16] was “inactive” throughout. For the same compound, the outcome in test [2] and in [17] was inactive. Moreover, the max response in test [11] is 10.1% (inactive).

For `CC(Cc1ccccc1)NCc1ccccc1Cl` (stereo not drawn), the Potency entry in [1], in [4], in test [5], in [6], in test [7] and in test [9] was “inactive” in each case. Further, the Potency entry in test [14], in test [15] and in [16] was “inactive” throughout. For the same compound, the max response in test [11] was -14.1% (inactive). The outcome in test [17] was inactive.

`CC[N+]1(CCOC(=O)C(O)(c2ccccc2)c2ccccc2)CCCCC1`: the Potency result in [1], in test [3], in test [4], in [5], in test [6] and in [7] was “inactive” throughout. Besides, the Potency result in [8], in test [9], in [10], in test [12], in test [13] and in test [14] was “inactive” each time. Also, the Potency entry in test [15] and in [16] was “inactive” throughout. In addition, the compound was called inactive in [2] and in [17]. Moreover, the max response in [11] was 4.06% (inactive).

Turning to `CC1(C)[C@H](C(=O)O[C@H](C#N)c2cccc(Oc3ccccc3)c2)[C@@H]1C=C(Br)Br`, the Potency result in test [1], in [3], in test [4], in test [5], in [6] and in test [7] was “inactive” in each case. Also, the Potency result in test [8], in [9], in test [12], in test [13], in test [14] and in test [15] was “inactive” throughout. The Potency result in test [16] is “inactive”. The activity change, positive = activation in test [18] was -23.2% (inactive) and -24.2% (inactive). In addition, the max response in test [11] is -8.94% (inactive) and -16.3% (inactive). In addition, in [17], the compound was classed as inactive.

Regarding `Cc1nc(N(C)C)nc(OC(=O)N(C)C)c1C`, the Potency result in [1], in [3], in test [4], in test [5], in test [6] and in test [7] was “inactive” in each case. Further, the Potency result in test [8], in test [9], in [12], in test [15] and in [16] was “inactive” each time. The call in [2] and in test [17] was inactive. In test [11], the max response is 2.7% (inactive).

As for `CN1C[C@H](C(=O)N[C@]2(C)O[C@@]3(O)[C@@H]4CCCN4C(=O)[C@H](Cc4ccccc4)N3C2=O)C=C2c3cccc4[nH]cc(c34)C[C@H]21`, the Potency in [1] was 24.7 µM (active) and 14.4 µM (active); in test [5], 27.7 µM (active) and inactive; in [10] it was 13.9 µM (active) and 12.8 µM (active). Moreover, the Potency entry in [3], in [8], in [9], in [12], in [13] and in test [15] was “inactive” throughout. The Potency entry in [16] was “inactive”. Moreover, in [11], the max response was -10.8% (inactive). The result in [17] was inactive.

Take `COC(=O)Cc1ccccc1`: the Potency result in test [1], in test [3], in test [4], in [5], in test [6] and in [7] was “inactive” throughout. The Potency entry in test [8], in test [9], in [10], in test [12], in test [13] and in [15] was “inactive” throughout. Moreover, the Potency entry in test [16] is “inactive”. In addition, the compound was classed as inactive in [2] and in test [17]. Moreover, the max response in test [11] is 7.1% (inactive).
